Reference: PubChem BioAssay AID504834 (National Center for Advancing Translational Sciences (NCATS), 2011)
Out of some 320,000 compounds screened, about 22,000 (6.9%) were called active. Not shown: some 27% with an inconclusive outcome. The list comes from a sample in which actives are over-represented; it also holds similar structures and randomly drawn compounds. Values without a mark were called inactive. The call rests on the fitted dose curve; in most records, active means well fitted inhibition curve with a large enough effect; inconclusive means small, poorly fitted or top-dose-only effect, or another doubt; inactive means no such curve, though single readings can be large or run the other way.

Assay: Primary qHTS for delayed death inhibitors of the malarial parasite plastid, 96 hour incubation
Conditions: P. falciparum luciferase reporter growth; series mostly up to 28.7 µM; activity change, negative = inhibition: at the top concentration
Procedure, shortened: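 Readout is luminescence from an integrated firefly luciferase in P. falciparum. Red cells, 2% hematocrit and 0.05% parasitemia final, were cultured with compound through two parasite generations (96 hours) at 37 C, 5% CO2.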
On the % scale 0 is the no-effect control and ±100 the full control effect; potency means the concentration at half of the fitted maximal effect.

Compound	activity change, negative = inhibition	Potency
COc1ccc(CNC(=O)CCC(=O)Nc2nnc(C(C)C)s2)cc1	0%	
CC(Sc1nnc(COc2ccccc2)n1-c1ccccc1)C(=O)O (stereo not drawn)	-4.37%	
OCCC1CN(Cc2ccc3nsnc3c2)CCN1C1CCCCC1 (stereo not drawn)		10.4 µM (active)
Clc1ccc(C[n+]2cc(-c3ccccc3)n3c2CCC3)cc1		0.586 µM (active)
COc1ccc(-c2c(NC(=O)c3ccco3)oc3ccc(Cl)cc3c2=O)cc1	-23.7%	
CC1(C)CC(N2CCN(C(c3ccccc3)c3ccccc3)CC2)=CC(=[N+]2CCCCC2)C1		0.415 µM (active)
CCOC(=O)c1ccc(N2C(=O)CC(N(C)Cc3ccccc3)C2=O)cc1 (stereo not drawn)		1.47 µM (active)
CCNC(=S)N(CCN(CC)CC)Cc1cc2cc3c(cc2[nH]c1=O)OCCO3	-17.8%	
Cc1cc(C)cc(NC(=O)COc2coc(CN3CCN(c4ccccc4)CC3)cc2=O)c1	-27.2%	
CC1CCC2CCCCC2N1C(=O)c1cc([N+](=O)[O-])cc([N+](=O)[O-])c1 (stereo not drawn)	-2.82%	
CCOC(=O)N1CCN(C(=O)CSc2nnc(-c3c[nH]c4ccccc34)n2CCOC)CC1	0.202%	
O=C(NCc1ccco1)C(c1ccncc1)N(C(=O)Cn1nnc2ccccc21)c1ccccc1 (stereo not drawn)	-0.183%	
CC1CCc2[nH]c3ccc(C(=O)N(C)CC(=O)Nc4cccc(F)c4)cc3c2C1 (stereo not drawn)	-0.213%	
O=C(CCc1c[nH]c2ccccc12)NCCOc1ccccc1	17.4%	
O=C(COC(=O)Cc1c[nH]c2ccccc12)NCCc1ccccc1	15.9%	
CC1(C)C(C=C(Cl)Cl)C1C(=O)N(Cc1ccc(Cl)cc1)C1CCS(=O)(=O)C1 (stereo not drawn)		11.7 µM (active)
O=C1NN(c2ccccc2)C(=O)/C1=C/c1ccc(-c2cccc(C(=O)O)c2)o1	-0.0242%	
Cc1ccc(-c2cc(=O)c3ccc(Cl)cc3[nH]2)cc1	9.72%	
O=C(/C=C/c1cccc([N+](=O)[O-])c1)N1CCN(Cc2ccccc2)CC1	16.1%	
CC(C)(C)C(=O)CN1C2=NCCN2c2ccccc21	-4.41%	
O=C(Cc1ccc(Br)cc1)NCCN1CCOCC1	0.209%	
Cn1cnnc1Sc1ccc(CN2CCN(C3CCCC3)C(CCO)C2)o1 (stereo not drawn)	1.4%	
c1ccc(CCNC2CCCCCC2)cc1	38.6%	
CCCCCNC(=O)C1c2ccccc2Oc2ccccc21	0%	
Cc1ccc(F)cc1NC(=O)N1CCCN(c2ccc(C(F)(F)F)cn2)CC1	-5.35%	
COc1cc(C)c(C)cc1S(=O)(=O)N1CCCc2ccccc21	-9.05%	

Compound	activity change, negative = inhibition	Potency
COc1cc2ccccc2cc1C(=O)Nc1nc(C)c(C(C)=O)s1	167%	
O=C(COC(=O)CNC(=O)C1CCCCC1)Nc1cccc(F)c1	9.28%	
CC1(C)NC(=O)N(CC(=O)Nc2cc(C(F)(F)F)cc(C(F)(F)F)c2)C1=O	0%	
Cc1nc(C)c(C(=O)N(c2ccc(C)c(C)c2)C(C(=O)NCc2ccco2)c2ccccc2)s1 (stereo not drawn)		10.4 µM (active)
Cc1ccc(S(=O)(=O)/N=C(\N)c2ccc(F)cc2)cc1	20.4%	
CCOc1ccc(C(=O)N(Cc2ccc(N(C)C)cc2)C2CCS(=O)(=O)C2)cc1 (stereo not drawn)	17.3% [at 5.75 µM]	
Cc1ccc(C)c(OCCC(=O)OCC(=O)c2ccc3c(c2)NC(=O)CO3)c1	21.2%	
CCn1c(SCC(=O)Nc2ccc(OC)c(OC)c2)nnc1-c1c[nH]c2ccccc12		11.7 µM (active)
CCSc1ncnc2c(C#N)c3n(c12)CCCCC3		11.7 µM (active)
CCc1nnc(NC(=O)CSCc2cc(=O)n3cc(C)sc3n2)s1	29.2%	
CCOC(=O)C1(Cc2ccccc2C)CCCN(S(C)(=O)=O)C1 (stereo not drawn)	-32.4%	
CCOC(=O)C1(Cc2cccc(OC)c2)CCN(C(C)CC(C)(C)O)CC1 (stereo not drawn)	41.4%	
O=C(O)c1ccccc1OCc1ccccc1Cl	1.98%	
CC(C)(C)NC(=O)C(c1ccc(Cl)cc1)N(CCO)C(=O)c1snc(C(N)=O)c1N (stereo not drawn)	202%	
O=C(NNC(=O)C(O)c1ccccc1)NC1CCCCC1 (stereo not drawn)	56.9%	
O=C(Nc1nc(-c2ccncc2)cs1)C1COc2ccccc2O1 (stereo not drawn)	5.96%	
COc1ccc2cc1Oc1ccc(cc1)C[C@H]1c3cc(c(OC)cc3CCN1C)Oc1c(O)c(OC)cc3c1[C@H](C2)N(C)CC3		1.85 µM (active)
CCOc1ccc2nc(N3CCCN(C(=O)Nc4ccccc4C)CC3)c(C#N)cc2c1		13.1 µM (active)
Clc1cc(NC2CCCCC2)ncn1	14.6%	
Cc1cc(NC(=O)c2ccc(F)cc2)ccc1NC(=O)c1ccco1	0.99%	
CC1CCCN(S(=O)(=O)c2ccc(-c3ccc(=O)[nH]n3)o2)C1 (stereo not drawn)	-16.1%	
O=C(OCc1nnc(-c2ccccc2)o1)c1cc(=O)[nH]c2ccccc12	10.2%	
COc1ccc(C(=O)CCC(=O)Nc2cccnc2)c(OC)c1	7.01%	
CC(=O)c1cccc(NC(=O)C2CCN(C(=O)c3ccccc3Cl)CC2)c1	-21.5%	
CCOC(=O)c1ccc(N2C(=O)CC(N3CCN(C(=O)c4ccccc4)CC3)C2=O)cc1 (stereo not drawn)	25.2%	
N#Cc1ccccc1-n1c(N)c(C(=O)N2CCCC2)sc1=S		3.7 µM (active)

Compound	activity change, negative = inhibition	Potency
O=C1[C@@H]2C(c3cccnc3)=NO[C@@H]2C(=O)N1c1ccc(Cl)cc1Cl	33.2%	
CC(NCCc1ccc(S(N)(=O)=O)cc1)C(=O)NCc1ccccc1 (stereo not drawn)	-7.88%	
CCCCCCC(=O)Nc1nc(C)c(-c2csc(Nc3cccc(OC)c3)n2)s1		7.38 µM (active)
Cc1cc(Cl)c2oc(C(=O)N(C)C(C)c3ccccn3)c(C)c2c1 (stereo not drawn)	-22.1%	
CC(=O)c1cccc(NC(=O)C2COc3ccccc3O2)c1 (stereo not drawn)		2.62 µM (active)
O=C(COc1coc(CN2CCN(c3ccccc3)CC2)cc1=O)Nc1ccccc1F	2.2%	
CCOC(=O)C1(Cc2cccc(OC)c2)CCN(Cc2csc(C(C)=O)c2)CC1	20.7%	
Cc1ccc2nc(N3C(=O)C(O)=C(C(=O)c4ccco4)C3c3cccc(O)c3)sc2c1 (stereo not drawn)		9.28 µM (active)
O=C(Nc1nc2c(F)cc(F)cc2s1)C1COc2ccccc2O1 (stereo not drawn)	-7.95%	
Cc1cccc(N(C(=O)c2sc(C)nc2C)C(C(=O)NCC2CCCO2)c2ccccc2)c1 (stereo not drawn)	-28.1%	
Cc1ccc(NC(=O)C2CC(c3ccc(F)cc3)=NO2)cc1 (stereo not drawn)		4.15 µM (active)
COc1cc(C(=O)N(Cc2ccc(N(C)C)cc2)C2CCS(=O)(=O)C2)cc(OC)c1OC (stereo not drawn)	-19.2%	
COc1ccc(C2NC(=O)C(=O)/C2=C(\O)c2ccc(Cl)cc2)cc1OC (stereo not drawn)	-2.4%	
O=C(Cc1c[nH]c2ccccc12)OCCOC(=O)Cc1c[nH]c2ccccc12		5.22 µM (active)
Cc1noc(C)c1CCC(=O)O	2.96%	
Cc1cccc(NC(=O)Cn2cc(C(=O)c3ccco3)c3ccccc32)c1	191%	
CC(C)c1ccc(S(=O)(=O)NC2CCCC2)cc1	53.9%	
CC(=O)Nc1ccc(S(=O)(=O)N2CCn3cccc3C2C)cc1 (stereo not drawn)	-27.5%	
CN(C)c1nc(Nc2ccc(Cl)c(Cl)c2)nc(N(C)C)n1	-16.4%	
CCOc1ccc(C(=O)COC(=O)c2ccc(-n3cnnn3)cc2)cc1	-1.17%	
Cc1ccc2nc(N3CCN(C(=O)c4ccco4)CC3)sc2c1	-9.37%	
CCOC(=O)c1ccc(N2C(=O)CC(N3CC(C)OC(C)C3)C2=O)cc1 (stereo not drawn)	7.59%	
COc1ccc2nc(N3CCCC(O)C3)c(C#N)cc2c1 (stereo not drawn)	18.5%	
CC(C)[C@H](NC(=O)OCc1ccccc1)C(=O)OCc1ccccc1	19.1%	
COCCN1C(=O)N(c2ccc(Cl)cc2)C(=O)C1CC(=O)Nc1cc(OC)cc(OC)c1 (stereo not drawn)	-17%	
CC1CCN(C(=O)Cn2cc(C(=O)c3ccco3)c3ccccc32)CC1		10.4 µM (active)

Compound	activity change, negative = inhibition	Potency
Cc1cc(Cl)ccc1OCCCC(=O)Nc1cccc(-n2cnnn2)c1	-2.68%	
CCOc1ccccc1NC(=O)Cc1cccs1	341%	
COc1cccc(NC(=O)CSc2nnc(-c3cccnc3)o2)c1	57.6%	
COc1ccc(C(=O)NCc2nnc(SCC(=O)NC3=NCCS3)n2C)cc1	16.2%	
NC(=O)C1CCN(C(=O)c2ccc3c(=O)n(Cc4cccc(Br)c4)c(=S)[nH]c3c2)CC1	18.4%	
CC[C@H](C)C(=O)N[C@H]1CCCN1C(=O)/C=C/c1ccccc1	41%	
CCN1CCN(C(=O)C2CCCN(S(=O)(=O)c3ccc(OC)c(OC)c3)C2)CC1 (stereo not drawn)	-7.76%	
COc1cc(C2C(C(=O)c3ccco3)=C(O)C(=O)N2c2cc(C)on2)ccc1OCc1ccccc1 (stereo not drawn)	-4.61%	
CCOC(=O)C1(Cc2cccc(OC)c2)CCCN(C(=O)CCSC)C1 (stereo not drawn)		0.37 µM (active)
O=C1c2ccccc2S(=O)(=O)N1Cc1c(F)cccc1Cl	2.02%	
N#Cc1ccc(Cn2cc(C(=O)c3ccco3)c3ccccc32)cc1	8.66%	
CC(=O)O[C@H]1CC[C@@]2(C)[C@@H](CC[C@@H]3[C@@H]2CC[C@]2(C)[C@@H](C(C)(C)O)C[C@@H]32)C1	-8.75%	
O=C(NNc1c2ccccc2nc2ccccc12)c1cc2ccccc2cc1O		3.7 µM (active)
CCCN(CC(=O)Nc1ccc(C(N)=O)cc1)CC(=O)Nc1ccccc1C	3.33%	
O=C1/C(=C/c2coc3ccc(O)cc3c2=O)SC(=S)N1c1ccccc1	75.1%	
CN(Cc1c(F)cccc1Cl)S(=O)(=O)c1cccs1	43%	
CCn1c(SCC(=O)NC2CC2)nnc1-c1ccccc1OC	-14.8%	
COc1cc(C(=O)NCC2(c3ccccc3)CCCC2)ccc1OC(C)C	33%	
CC1(C)O[C@H]2CC(=O)OCC23[C@H]2CC[C@@]4(C)[C@H](c5ccoc5)OC(=O)[C@H]5O[C@]54[C@]2(C)C(=O)C[C@@H]13 (stereo partly drawn)	7.54%	
Cc1cc2c(cc1C)N(Cc1ccccc1)C1=NCCCN12		7.38 µM (active)
CCCc1cc(=O)[nH]c(SCC(=O)N2C(C)CCCC2C)n1 (stereo not drawn)	5.23%	
OC(CNC1CCCC1)COc1ccc(F)cc1 (stereo not drawn)	-2.07%	
COC(=O)c1ccc(/C=C2/C(=O)Oc3ccccc32)cc1	17.3%	
COc1ccc(NC(=O)CC2COc3ccccc3O2)c(OC)c1 (stereo not drawn)	245%	
Clc1ccc(C[n+]2cc(-c3ccc(Cl)cc3)n3c2CCC3)cc1		0.37 µM (active)
